# Among all 220,000 compounds or so, about 3,300 (1.5%) were called active. This is one part of a sample in which actives are shown more often than they occur. A number with no mark means an inactive call.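 The calls were made as follows: active = compounds that cut the protein-peptide binding signal by more than 50% relative to plate controls in a single-dose test; inactive = the rest.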
# Target: Induced myeloid leukemia cell differentiation protein Mcl-1 (Homo sapiens) (UniProt Q07820)
# Test: disruptors of Mcl-1 and Noxa BH3 peptide – biochemical, TR-FRET, 1536-well, primary screen (AID 1022);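 also: His-tagged Mcl-1 with rhodamine Noxa BH3 peptide and terbium anti-His antibody; 0% = Mcl-1 plus Noxa peptide wells and 100% = peptide-only wells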
# Settings: TR-FRET Mcl-1/Noxa peptide binding, 2 h; at 21.7 µM; active compounds read high
# Induced myeloid leukemia cell differentiation protein Mcl-1 (Homo sapiens), sequence (Q07820 whole entry, looked up): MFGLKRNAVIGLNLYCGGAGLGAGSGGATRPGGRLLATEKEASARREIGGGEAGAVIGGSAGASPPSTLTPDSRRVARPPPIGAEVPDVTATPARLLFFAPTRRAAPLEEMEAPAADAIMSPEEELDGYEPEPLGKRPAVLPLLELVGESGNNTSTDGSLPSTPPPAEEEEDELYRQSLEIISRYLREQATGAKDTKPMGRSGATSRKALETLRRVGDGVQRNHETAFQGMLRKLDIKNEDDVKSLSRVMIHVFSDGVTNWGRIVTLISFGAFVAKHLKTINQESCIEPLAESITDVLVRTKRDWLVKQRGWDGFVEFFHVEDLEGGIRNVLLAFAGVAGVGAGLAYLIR
row,SMILES,inhibition
1,Cc1ccc(C(=O)N/C(=C\c2ccco2)C(=O)NC2CCS(=O)(=O)C2)cc1 (configuration not stated),2.28%
2,CC(C)Oc1ccc(CCC(=O)NNC(=S)NCc2ccccc2)cc1,0.21%
3,C/C(=N\NC(=O)c1cccnc1)c1ccc(-c2ccccc2)cc1,2.98%
4,CC(C)Cc1nnc(NC(=O)CCC(=O)Nc2ccc3cn[nH]c3c2)s1,32.1%
5,COc1ccc2c(c1)C(=C(C#N)C#N)C(=O)N2CCc1ccccc1,-4.33%
6,COC(=O)Cc1nc2ccccc2[nH]1,9.2%
7,Cc1cc(/C=C2/C(=N)N3C(=NC2=O)SN=C3S(C)(=O)=O)c(C)n1-c1ccccc1,16.9%
8,C/C(=N\Nc1cccc(C(=O)O)c1)c1ccc2c(c1)Nc1ccccc1S2,78.5% (active)
9,COc1ccc(C/C(N)=N/OC(=O)c2ccco2)cc1OC,64.8% (active)
10,Cc1ccc(/C=C(\C#N)C(=O)Nc2cccc3ncccc23)o1,65.7% (active)
11,O=C(NNC(=O)c1cnccc1C(F)(F)F)c1ccc(Cl)cc1,11.9%
12,CC(C)(C)C(=O)OCc1nc(-c2ccc(O)c(O)c2)cs1,46.4%
13,CCn1c(COc2ccccc2)nnc1SCC(=O)NCc1ccco1,-18.1%
14,Cn1cccc1/C=C1\SC(=S)N(NC(=O)c2ccc(Cl)cc2)C1=O,18.5%
15,Cc1ccccc1NC(=O)CN1C(=O)N/C(=C\c2cccn2-c2cccc(C(=O)O)c2)C1=O,40.1%
16,O=c1c(-c2ccccc2)coc2cc(O)ccc12,3.79%
17,COC(OC)c1ccnc(SCc2ccccc2Cl)n1,2.7%
18,CCCCSc1nnc2c(n1)OC=Nc1ccccc1-2,12.5%
19,CCCc1nc2oc3c(=O)[nH]cnc3c2c2c1COC(C)(C)C2,-3.33%
20,Cn1c2ccccc2c(=O)c2c(=O)n(Cc3ccco3)c(COc3ccccc3)nc21,60% (active)
21,O=C(NNC(=S)Nc1ccccc1)c1cccc(S(=O)(=O)N2CCOCC2)c1,1.14%
22,O=C(NCc1ccccn1)c1cc(-c2ccccc2Cl)on1,8.56%
23,CSc1nnc(SCc2nc3sc(C(=O)O)c(C)c3c(=O)[nH]2)s1,70.6% (active)
24,O=C(Nc1ccccc1)Nc1nnc(COc2ccccc2F)s1,23.7%
25,COc1cccc(C2Nc3cccc4cccc(c34)N2)c1,34.5%
26,Cc1[nH]n(-c2ccccc2)c(=O)c1N=Nc1ccccc1C(=O)N1CCCCC1,11.2%
27,O=C(CSCC(=O)Nc1cccc([N+](=O)[O-])c1)Nc1ccccc1,-8.73%

# Source: PubChem BioAssay AID1022 (Emory University Molecular Libraries Screening Center, 2008)
